From ChEMBL document CHEMBL3433997, “St. Jude Leishmania screening dataset” (2016)

The compounds below were run against Solute carrier family 2, facilitated glucose transporter member 1 (Homo sapiens) (UniProt P11166) (assay: ST_JUDE_LEISH: Cytotoxicity at 2uM final concentration against transgenic Leishmania Mexicana promastigotes LmGLUT1 that are glucose transport deficient and complemented with the human glucose transporter GLUT1. Activity is measured by DNA content using SYBR green in vitro).
Chain of Solute carrier family 2, facilitated glucose transporter member 1 (Homo sapiens) (P11166 whole entry): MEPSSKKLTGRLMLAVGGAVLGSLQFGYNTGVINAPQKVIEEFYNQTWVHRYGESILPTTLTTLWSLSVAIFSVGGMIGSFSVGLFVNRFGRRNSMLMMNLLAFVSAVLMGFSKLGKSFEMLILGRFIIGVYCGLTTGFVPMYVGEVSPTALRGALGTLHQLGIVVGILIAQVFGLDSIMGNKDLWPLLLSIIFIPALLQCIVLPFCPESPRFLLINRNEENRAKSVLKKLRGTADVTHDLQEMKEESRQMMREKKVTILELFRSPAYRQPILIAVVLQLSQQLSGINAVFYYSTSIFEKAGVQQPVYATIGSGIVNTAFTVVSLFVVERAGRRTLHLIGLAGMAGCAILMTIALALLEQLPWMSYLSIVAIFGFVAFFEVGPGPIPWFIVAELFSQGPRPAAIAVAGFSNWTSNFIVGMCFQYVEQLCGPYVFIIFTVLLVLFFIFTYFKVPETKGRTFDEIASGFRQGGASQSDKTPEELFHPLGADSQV
Format: functional

| Structure (SMILES) | inhibition |
| --- | --- |
| O=C(Nc1ccc(C(F)(F)F)cc1)c1cccc(S(=O)(=O)NC2CCN(Cc3ccccc3)C2)c1 (configuration not stated) | 4.37% |
| Cc1cc(Br)c(OCCCON2C(=N)N=C(N)NC2(C)C)c(Br)c1 | 2.66% |
| O=C(Nc1cccc(-c2ccc(-c3nc4ccccc4[nH]3)s2)c1)c1ccncc1 | 1.95% |
| CC(=NNC(S)=Nc1ccccc1Cl)c1ccccn1 | 18.6% |
| CC(=O)Nc1ccc(C(=O)Nc2ccc(-c3cccc(-c4nc5ccccc5[nH]4)c3)cc2)cn1 | 0.89% |
| Cc1cc(CNCCCCCNCc2cccc([N+](=O)[O-])c2)ccc1O | 1.94% |
| Cc1cc(C)c2c(c1)C(=NO)CCN2 | -1.86% |
| O=C(N[C@@H](Cc1ccccc1)C(=O)NC1CCCCC1)c1ccc(O)c(-c2ccc(Cl)c(Cl)c2)c1 | -0.99% |
| OCC(CO)(CO)NCc1ccc2c3c(cccc13)-c1ccccc1-2 | 12.1% |
| CCCCCCCCCCNCC(O)c1ccc(O)c(C(=O)OC)c1 (configuration not stated) | -0.21% |
| COc1ccc2c(c1)OC(C)(C)CC2=NOS(=O)(=O)c1ccc(C)cc1 | 2.81% |
| Cc1cc(C)c(C(=O)Nc2ccc3nc(C)cc(N)c3c2)c(C)c1 | -0.82% |
| CCOC(=O)NC1=NC(C)(C)N(OCc2ccc(Cl)c(Cl)c2)C(NC(=O)OCC)=N1 | 3.54% |
| O=C(N[C@H]1CCN(Cc2ccc(OC3CCN(Cc4ccccc4)CC3)c(Cl)c2)C1)c1ccc(Cl)c(Cl)c1 | 0.44% |
| Cc1[nH]c(C)c(-c2ccc(-c3ccc(F)cc3)nc2)c(=O)c1Br | 0.98% |
| Cc1ccc(Cc2c[nH]c(NCCSCc3ccc(CN(C)C)s3)nc2=O)cn1 | 1.24% |
| O=C(NCCN1CCCC1)c1ccc(-c2cccc(-c3nc4cc(F)ccc4[nH]3)c2)cc1 | -0.16% |
